For 21 compounds, growth inhibition, inhibition and outcome results are on record in PubChem BioAssay.

Molecules are shown by their SMILES. Values without a mark were called inactive. For part of these data: Results with a measured potency or affinity are listed apart. The source made the active and inactive calls. Unless noted, the rule behind the calls is not given here.

Experiment [1] can be described thus: antimalarial activity against Dd2 strain (AID 2302;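 active = growth inhibition above 50% at the single 2 µM test dose, taken to imply half-maximal potency below 2 µM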;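 note: 0% = DMSO untreated growth and 100% = chloroquine plus artemisinin killed control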). To be noted: P. falciparum Dd2 in RBCs, LDH growth readout, 72 h; at 2 µM; stronger effect = higher value.
Experiment [2] is described as follows: human hepatoma cell viability loss – ATP luminescence, cytotoxicity control for P. falciparum antimalarial project, primary screen (AID 2303;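 active = inhibition above 50%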;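 note: 0% = DMSO wells and 100% = digitonin-killed cells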). To be noted: HepG2 viability, 24-48 h, at 10 µM, stronger effect = higher value.
In experiment [3] the target is L-lactate dehydrogenase (Plasmodium falciparum (isolate CDC / Honduras)) (UniProt Q27743). Put plainly: PfLDH activity inhibition – cell lysate, 3D7 strain, counter-screen for P. falciparum growth inhibition project (AID 2304).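 Note: 0% = vehicle and 100% = reference inhibitor.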 To be noted: P. falciparum 3D7 crude extract, LDH APAD/NBT absorbance; at 2 µM; stronger effect = higher value.
Experiment [4] can be described thus: inhibition of 3D7 malaria parasite growth – strain 3D7 (AID 2306).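 Note: 0% = DMSO wells and 100% = chloroquine plus artemisinin control wells.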 To be noted: P. falciparum 3D7 erythrocytic growth, LDH absorbance, 72 h; at 2 µM; stronger effect = higher value.
For experiment [5], the target named is Calcium-dependent protein kinase 1 (Plasmodium falciparum (isolate 3D7)) (UniProt P62344). Put plainly: PfCDPK1 kinase inhibitors, biochemical, TCAMS library (AID 1159585; cut-off not given, nearly all actives have IC50 up to about 0.98 µM;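 note: inhibitors leave more ATP so luminescence rises with inhibition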). To be noted: recombinant PfCDPK1, Kinase-Glo ATP depletion luminescence.
For experiment [6], the target named is Plasmodium falciparum protein kinase 6 (PK6, PF3D7_1337100) (UniProt Q8IDW1). Put plainly: PfPK6 kinase inhibitors, biochemical, TCAMS library (AID 1159586). To be noted: recombinant PfPK6, Kinase-Glo ATP depletion luminescence.
Experiment [7] has as its target Protein kinase 7 (PK7), Plasmodium falciparum 3D7 (PF3D7_0213400) (UniProt Q7YTF7). Put plainly: inhibition of Plasmodium PK7 catalytic activity – biochemical, TCAMS antimalarial set, Kinase-Glo luminescence (AID 1159587). To be noted: recombinant PfPK7, Kinase-Glo ATP depletion luminescence. In general terms: In Kinase-Glo more light means more ATP remaining.
Experiment [8] addresses Calcium-dependent protein kinase 4 (Plasmodium falciparum (isolate 3D7)) (UniProt Q8IBS5). Put plainly: PfCDPK4 kinase inhibitors, biochemical, TCAMS library (AID 1159588; cut-off not given, nearly all actives have IC50 up to about 0.91 µM). To be noted: recombinant PfCDPK4, Kinase-Glo ATP depletion luminescence.

In general, inhibition refers to the drop in the measured response relative to a control, in per cent.

Sequence of Plasmodium falciparum protein kinase 6 (PK6, PF3D7_1337100) (Q8IDW1 1-305): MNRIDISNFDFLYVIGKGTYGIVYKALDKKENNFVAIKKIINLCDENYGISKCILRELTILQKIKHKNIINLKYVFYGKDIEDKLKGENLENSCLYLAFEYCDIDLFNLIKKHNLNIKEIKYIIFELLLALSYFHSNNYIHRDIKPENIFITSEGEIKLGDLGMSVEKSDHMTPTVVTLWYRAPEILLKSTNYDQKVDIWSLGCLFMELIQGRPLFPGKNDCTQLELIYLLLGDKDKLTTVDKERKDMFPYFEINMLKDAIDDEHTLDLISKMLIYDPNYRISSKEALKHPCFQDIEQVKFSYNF
Sequence of L-lactate dehydrogenase (Plasmodium falciparum (isolate CDC / Honduras)) (Q27743 whole entry, looked up): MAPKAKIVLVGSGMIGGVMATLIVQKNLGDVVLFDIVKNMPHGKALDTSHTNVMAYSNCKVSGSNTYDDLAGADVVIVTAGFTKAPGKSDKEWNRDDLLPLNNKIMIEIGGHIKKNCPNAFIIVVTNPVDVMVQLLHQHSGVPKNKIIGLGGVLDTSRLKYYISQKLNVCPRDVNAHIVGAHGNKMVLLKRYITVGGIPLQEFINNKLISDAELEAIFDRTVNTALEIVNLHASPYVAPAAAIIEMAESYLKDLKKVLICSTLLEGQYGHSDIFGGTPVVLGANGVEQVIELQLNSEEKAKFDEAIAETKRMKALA
Sequence of Calcium-dependent protein kinase 4 (Plasmodium falciparum (isolate 3D7)) (Q8IBS5 whole entry, looked up): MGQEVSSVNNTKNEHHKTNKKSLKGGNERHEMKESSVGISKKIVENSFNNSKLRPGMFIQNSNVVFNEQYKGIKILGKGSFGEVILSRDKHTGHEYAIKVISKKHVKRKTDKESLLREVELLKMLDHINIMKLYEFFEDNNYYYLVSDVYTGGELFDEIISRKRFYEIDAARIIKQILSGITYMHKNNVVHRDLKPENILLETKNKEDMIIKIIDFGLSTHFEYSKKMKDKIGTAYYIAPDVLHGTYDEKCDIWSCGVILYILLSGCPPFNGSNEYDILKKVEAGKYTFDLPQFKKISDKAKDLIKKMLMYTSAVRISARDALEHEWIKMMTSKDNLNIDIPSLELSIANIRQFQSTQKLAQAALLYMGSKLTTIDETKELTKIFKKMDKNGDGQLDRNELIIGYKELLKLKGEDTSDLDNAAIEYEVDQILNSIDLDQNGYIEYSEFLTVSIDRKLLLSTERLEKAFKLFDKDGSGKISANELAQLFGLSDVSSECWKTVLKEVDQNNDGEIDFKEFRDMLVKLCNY
Sequence of Calcium-dependent protein kinase 1 (Plasmodium falciparum (isolate 3D7)) (P62344 whole entry, looked up): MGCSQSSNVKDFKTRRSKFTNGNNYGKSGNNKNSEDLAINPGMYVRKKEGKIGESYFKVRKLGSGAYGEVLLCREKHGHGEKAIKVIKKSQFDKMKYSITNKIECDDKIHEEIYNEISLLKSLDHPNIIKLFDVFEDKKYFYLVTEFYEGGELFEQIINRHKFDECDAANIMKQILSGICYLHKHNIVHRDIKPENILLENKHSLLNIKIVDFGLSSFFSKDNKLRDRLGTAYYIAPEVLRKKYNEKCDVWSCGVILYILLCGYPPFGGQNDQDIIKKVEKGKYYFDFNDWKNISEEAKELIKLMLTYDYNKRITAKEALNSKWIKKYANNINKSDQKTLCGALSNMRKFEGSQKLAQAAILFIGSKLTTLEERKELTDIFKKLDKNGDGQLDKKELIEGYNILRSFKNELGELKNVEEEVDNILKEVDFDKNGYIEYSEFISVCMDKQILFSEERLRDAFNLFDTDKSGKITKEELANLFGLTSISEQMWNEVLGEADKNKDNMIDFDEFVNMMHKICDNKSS
Sequence of Protein kinase 7 (PK7), Plasmodium falciparum 3D7 (PF3D7_0213400) (Q7YTF7 1-343): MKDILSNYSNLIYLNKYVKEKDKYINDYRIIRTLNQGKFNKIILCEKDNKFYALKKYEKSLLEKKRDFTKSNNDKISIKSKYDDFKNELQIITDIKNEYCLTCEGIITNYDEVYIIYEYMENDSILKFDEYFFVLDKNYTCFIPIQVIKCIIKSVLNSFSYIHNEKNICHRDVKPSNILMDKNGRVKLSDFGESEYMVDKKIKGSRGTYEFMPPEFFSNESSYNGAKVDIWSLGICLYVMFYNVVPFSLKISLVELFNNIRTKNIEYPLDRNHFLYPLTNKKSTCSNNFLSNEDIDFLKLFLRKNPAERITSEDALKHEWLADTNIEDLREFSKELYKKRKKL

For the compound `COc1cccc(C23N=C(Nc4nc5ccccc5[nH]4)NC2(c2cccc(OC)c2)NC(Nc2nc4ccccc4[nH]2)=N3)c1` (stereo not drawn), the growth inhibition was 99% (active) in experiment [1] and 101% (active) in experiment [4]. The inhibition in experiment [2] is -9%; in experiment [3], 3%. The result in experiment [5], in experiment [6], in experiment [7] and in experiment [8] was inactive.
In the case of `O=C(Nc1ccccc1)N(Cc1ccccc1-c1cccc(CNC2CCCC2)c1)C1CCN(Cc2ccccc2)CC1`, the growth inhibition in experiment [1] was 84% (active); in experiment [4], 100% (active). In addition, the values for the inhibition in experiment [2] and in experiment [3] were 36% and 3%, respectively. Also, the result in experiment [5], in experiment [6], in experiment [7] and in experiment [8] was inactive.
For `Clc1ncccc1-c1nc(NCCC(c2ccccc2)c2ccccc2)no1`, the figures for the growth inhibition in experiment [1] and in experiment [4] were 82% (active) and 94% (active), respectively. The figures for the inhibition in experiment [2] and in experiment [3] were 12% and 3%, respectively. Besides, the result in experiment [5], in experiment [6], in experiment [7] and in experiment [8] was inactive.
Turning to `O=[N+]([O-])c1ccc(NC(=NC2CCCc3ccccc32)Nc2ccccc2Br)c(O)c1` (stereo not drawn), the growth inhibition in experiment [1] is 89% (active); in experiment [4], 98% (active). Besides, the inhibition is -4% in experiment [2] and -3% in experiment [3]. Further, the outcome in experiment [5], in experiment [6], in experiment [7] and in experiment [8] was inactive.
In the case of `Cc1cc(N[C@@H](Cc2ccccc2)C(=O)NCc2cccc(F)c2)nc(NCc2ccccc2C)n1`, the growth inhibition in experiment [1] is 75% (active); in experiment [4], 100% (active). Moreover, the inhibition in experiment [2] is 6%; in experiment [3] it was 0%. Besides, the result in experiment [5], in experiment [6], in experiment [7] and in experiment [8] was inactive.
Regarding `Cc1cc(NN=Cc2ccccc2[N+](=O)[O-])c2cc(F)ccc2n1`, the growth inhibition in experiment [1] is 100% (active); in experiment [4], 102% (active). The inhibition is 18% in experiment [2] and -3% in experiment [3]. Besides, the outcome in experiment [5], in experiment [6], in experiment [7] and in experiment [8] was inactive.
As to `Cc1noc(C)c1-c1ccc2c(Nc3cccc4c3-c3ccccc3C4=O)c(C(=O)NCc3ccccc3I)cnc2c1`, the growth inhibition in experiment [1] and in experiment [4] was 99% (active) in each case. Further, the inhibition is 27% in experiment [2] and 2% in experiment [3]. The outcome in experiment [5], in experiment [6], in experiment [7] and in experiment [8] was inactive.
Consider `Cc1cc(F)ccc1N(c1nc(-c2cc(Cl)ccc2Cl)cs1)C1CCNC1` (stereo not drawn), for which the growth inhibition in experiment [1] is 3%; in experiment [4], 99% (active). Besides, the inhibition in experiment [2] is 19%; in experiment [3], 0%. The result in experiment [5], in experiment [6], in experiment [7] and in experiment [8] was inactive.
For `COc1cc(N)c(Cl)cc1C(=O)NCC1CCN(c2nc(C)cc(C)n2)CC1`, the results for the growth inhibition in experiment [1] and in experiment [4] were 95% (active) and 96% (active), respectively. For the same compound, the values for the inhibition in experiment [2] and in experiment [3] were -6% and 4%, respectively. The result in experiment [5], in experiment [6], in experiment [7] and in experiment [8] was inactive.
`COc1ccc(Nc2cc(C)nc(Nc3ccc(NC(C)=O)cc3)n2)cc1`: the values for the growth inhibition in experiment [1] and in experiment [4] were 31% and 98% (active), respectively. The inhibition in experiment [2] is 16%; in experiment [3] it was -1%. The outcome in experiment [5], in experiment [6], in experiment [7] and in experiment [8] was inactive.
Consider `O=S(=O)(Nc1cc2c(cc1OCc1ccccc1)CCN(C1CCC1)CC2)c1ccc(-c2ccc(Cl)cc2)cc1`, for which the values for the growth inhibition in experiment [1] and in experiment [4] were 12% and 92% (active), respectively. Moreover, the inhibition in experiment [2] was 18%; in experiment [3], 0%. The result in experiment [5], in experiment [6], in experiment [7] and in experiment [8] was inactive.
For `O=C(Nc1ccc(C(F)(F)F)cc1)c1cccc(S(=O)(=O)NCC2CCCN(CC3CCCCC3)C2)c1` (stereo not drawn), the values for the growth inhibition in experiment [1] and in experiment [4] were 4% and 97% (active), respectively. In addition, the inhibition in experiment [2] was 27%; in experiment [3], 0%. The outcome in experiment [5], in experiment [6], in experiment [7] and in experiment [8] was inactive.
`CC(C)CN1CCCN(Cc2cccc(NC(=O)c3ccc(Cl)c(Cl)c3)c2)CC1`: the growth inhibition in experiment [1] was 9%; in experiment [4], 91% (active). In addition, the values for the inhibition in experiment [2] and in experiment [3] were 10% and 0%, respectively. For the same compound, the outcome in experiment [5], in experiment [6], in experiment [7] and in experiment [8] was inactive.
As for `CCC(C)c1ccc(O)c(NC(=O)c2cncc(Br)c2)c1` (stereo not drawn), the growth inhibition is 16% in experiment [1] and 100% (active) in experiment [4]. Moreover, the inhibition in experiment [2] is -13%; in experiment [3], -4%. Also, the result in experiment [5], in experiment [6], in experiment [7] and in experiment [8] was inactive.
As to `CCOc1ccc2c(NN=Cc3ccccn3)cc(C)nc2c1`, the growth inhibition was 1% in experiment [1] and 98% (active) in experiment [4]. The inhibition is 19% in experiment [2] and -3% in experiment [3]. Besides, the outcome in experiment [5], in experiment [6], in experiment [7] and in experiment [8] was inactive.
As to `COc1ccc(OCCCON2C(N)=NC(N)=NC2(C)C)cc1`, the figures for the growth inhibition in experiment [1] and in experiment [4] were 94% (active) and 97% (active), respectively. Also, the inhibition is 55% (active) in experiment [2] and -3% in experiment [3]. Also, the result in experiment [5], in experiment [6], in experiment [7] and in experiment [8] was inactive.
On to `Cc1ccc(-c2ccn(Cc3cccc(OCc4ccccc4)c3)n2)cn1` (tested in a mixture with another compound), for which the growth inhibition was 64% (active) in experiment [1] and 82% (active) in experiment [4]. In addition, the inhibition in experiment [2] is -4%; in experiment [3], 0%. In addition, the result in experiment [5], in experiment [6], in experiment [7] and in experiment [8] was inactive.
Regarding `Cc1cc(N2CCCCC2)nc2ccc(NC(=O)c3cncc(Br)c3)cc12`, the growth inhibition in experiment [1] was 86% (active); in experiment [4], 101% (active). Moreover, the inhibition in experiment [2] was -3%; in experiment [3], 0%. The result in experiment [5], in experiment [6], in experiment [7] and in experiment [8] was inactive.
Consider `O=C(c1ccc(F)c(F)c1)N1CCOC(CCN2CCC(c3ccccc3)CC2)(c2ccc(Cl)c(Cl)c2)C1` (stereo not drawn), for which the growth inhibition in experiment [1] was 75% (active); in experiment [4], 89% (active). Moreover, the inhibition is 51% (active) in experiment [2] and 2% in experiment [3]. The result in experiment [5], in experiment [6], in experiment [7] and in experiment [8] was inactive.
For the compound `CC(C)[C@@H](NC(=O)NC1CCC(CCN2[C@@H]3CC[C@H]2CC(OC(=O)C(CO)c2ccccc2)C3)CC1)C(O)(c1ccccc1)c1ccccc1` (stereo partly drawn), the growth inhibition in experiment [1] was 56% (active); in experiment [4], 96% (active). In addition, the inhibition in experiment [2] was 19%; in experiment [3], 2%. For the same compound, the result in experiment [5], in experiment [6], in experiment [7] and in experiment [8] was inactive.
`Cn1ccnc1Sc1ncccc1[N+](=O)[O-]`: the values for the growth inhibition in experiment [1] and in experiment [4] were 2% and 96% (active), respectively. Also, the values for the inhibition in experiment [2] and in experiment [3] were 0% and -3%, respectively. The outcome in experiment [5], in experiment [6], in experiment [7] and in experiment [8] was inactive.
